Reference: PubChem BioAssay (NCI)
The panel holds about 83,000 compounds, 20% with a hit somewhere; the sample as a whole holds those more often.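 For each line, cells grew in 96-well plates with the test compound present at a single concentration for 48 hours.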 A number with no mark means an inactive call. Activity calls are given as the source filed them.

What follows are compounds tested on SN12C renal (assay: NCI-60 one-dose screen, 48 h (100 = growth as untreated, 0 = no growth, -100 = all killed)). Conditions: 10 µM unless noted.
Protocol: Growth inhibition of the SN12C human tumor cell line is measured as a screen for anti-cancer activity. Cells are grown in 96 well plates and exposed to the test compound for 48 hours. Compounds are tested at a single concentration, which is 10^-5 M for most compounds. The reported endpoint is percent growth (GI% or GIPRCNT), where numbers from 0 - 100% represent growth inhibition, and numbers from -100% - 0 represent cell death. For example, a value of 40 represents 60% growth inhibition. A value of 0 means no net growth occurred over the course of the experiment. A value of -40 indicates 40% of cells at the beginning of the experiment died by the end of the experiment. A value of -100 means all cells are dead at the end of the experiment.
NCI-60 Human Tumor Cell Lines Screen was performed using the standard one-dose NCI protocol, which is described in more detail at https://dtp.cancer.gov/discovery_development/nci-60/default.htm.
Compounds with GIPRCNT values below 10 were considered active. Activity score was based on GIPRCNT using the following formula: […]
Score is 0 for GIPRCNT values of 100 or above, 50 for GIPRCNT values of 0, and 100 for GIPRCNT values of -100.
`NCCNc1ccc([N+](=O)[O-])cc1` was tested, and the growth was 103%. `CCN(CC)CCCNc1cc(OC)cc2cccnc12` gave a growth of 97.7%. `COc1ccc(/C=C2/CCc3cc4ccc(OC)cc4[o+]c32)c(O)c1` showed a growth of 13.6%. `O=C1C=CC2(O)OC(c3ccccc3)CC(=O)C2=C1O` (stereo not given) showed a growth of 78.9%. With `CCOC(=O)C#Cc1c(CC(=O)OCC)nnn1[C@H]1O[C@@H](CO)[C@@H]2OC(C)(C)O[C@@H]21` the growth was 87.1%. With `C/C(=C(\c1ccc(OCCCN(C)C)cc1)c1ccc(OC(=O)Cc2ccccc2)cc1)c1ccc(Cl)cc1` the growth was 87.3%. For `COc1cc(/C=C/c2cc(/C=C/c3ccc(O)c(OC)c3)n(C(=O)Nc3ccc(C)cc3C)n2)ccc1O`, the growth was 0.467% (active). `O=C(NS(=O)(=O)c1ccccc1)n1cc(-c2ccncc2)c(-c2cc(O)cc(Cl)c2)n1` showed a growth of 100%. Work on `Cc1c(-c2cnc3ccc(Cl)cc3c2C(=O)O)nnn1-c1ccc(Cl)cc1` yielded a growth of 89.5%. `CC1=C2[C@@H](CC1)[C@]1(C)O[C@@](C(C)C)(C[C@H]1OC(=O)CO)[C@H]2OC(=O)CCCc1ccccc1` showed a growth of 54.9%. `Oc1c(Cl)cc(Cl)c2ccc(CN3CCNCC3)nc12` gave a growth of 42.8%. For `O=C(Nc1ncc(Cc2ccc(Cl)cc2)s1)C1=NCCCCN1`, the growth was 106%. Compound `COc1ccc2c(c1)C(c1c[nH]c3ccccc13)(c1c[nH]c3ccccc13)CCO2` has a growth of 50.6%. In the case of `CCOC(=O)c1ccc2c(c1)c1c(C)c3cnccc3c(C)c1n2C`, the growth is reported as -58.2% (active). `COC(=O)c1c(C(=O)OC)c2ccc3c4ncccc4ccc3n2c1C(=O)c1ccc(C)cc1` gave a growth of 100%. For `N#Cc1c(-c2ccc(F)cc2)cc(-c2cccc(Cl)c2)[nH]c1=O`, the growth was 60.3%. With `CCOC(=O)/C(=C/c1ccc([N+](=O)[O-])cc1)C(=O)c1ccccc1` the growth was 79.3%. With `c1ccc(-c2cn3nc(-c4c[nH]c5ccccc45)sc3n2)cc1` the growth was 83%. In the case of `[2H]C([2H])([2H])Oc1c(F)cccc1/C=C/C(=O)/C=C(O)/C=C/c1cccc(F)c1OC([2H])([2H])[2H]`, the growth is reported as 93.4%. Work on `CC(=O)Cc1nsc(NC(=O)c2cc(-c3cc(Cl)ccc3Cl)oc2C)n1` yielded a growth of 101%. `Cc1ccc(C2(C)NC(=O)N(CC(=O)Nc3cccc(C)c3)C2=O)cc1` (stereo not given) gave a growth of 100%. With `O=C(CSc1nc(-c2ccccc2)cn1-c1ccc(Cl)cc1)c1ccc([N+](=O)[O-])cc1` the growth was 86.5%. In the case of `CNC(=O)c1cc(Oc2ccc3nc(NC(=O)c4cc(C(F)(F)F)cc(C(F)(F)F)c4)sc3c2)ccn1`, the growth is reported as 10.5%. For `CC(C)c1nc(N(C)S(C)(=O)=O)nc(-c2ccc(F)cc2)c1/C=C/C(=O)C[C@@H](O)CC(=O)O`, the growth was 110%. `Cn1cc(-c2ccc3c(Nc4cccc(NC(=O)Nc5cccc(F)c5)c4)ncnc3c2)cn1` showed a growth of 30.1%. With `Nc1ncc(-c2ccc3ncnc(N4CCc5cc(F)c(Cl)cc54)c3c2)cc1C=O` the growth was 12.9%. For `O=c1c2cccc3c(N4CCOCC4)ccc(c32)c2nc3ccccc3n12`, the growth was 87.6%. In the case of `Cc1ccc(Nc2nc(N)nc(N)c2N=O)cc1Cl`, the growth is reported as 90%. With `COc1cc2ncnc(Nc3ccc(S(=O)(=O)Nc4cc(C)on4)cc3)c2cc1OCCCN1CCOCC1` the growth was 104%. For `COc1cc(CNC(=O)CCCC/C=C/C(C)C)ccc1OCc1cn(-c2ccc(C(F)(F)F)cc2)nn1`, the growth was 20.5%. `COc1cc2c(c(OC)c1OC)CCC(c1cccc(C(=O)Nc3ccc([N+](=O)[O-])cc3)c1)O2` (stereo not given) showed a growth of 51.1%. With `CC(C)(C)c1ccc(C(=O)Nc2sc3c(c2C#N)CCC(=O)C3)cc1` the growth was 9.18% (active). `Oc1cccc(-c2nc(-c3n[nH]c(=S)n3-c3ccccc3)cc3c2[nH]c2ccccc23)c1` was tested, and the growth was 44.9%. In the case of `COC(=O)c1cc(-c2cc(OC)c(OC)c(OC)c2)[nH]c1N/N=C/c1c(Cl)cccc1Cl`, the growth is reported as 40.6%. `COc1ccc(C2=NN3C(C2)c2cc(Br)ccc2OC3c2ccncc2)cc1` (stereo not given) showed a growth of 83.3%. `CCCCC1=C(Br)C(=O)c2ncccc2C1=O` gave a growth of 92.7%. For `NS(=O)(=O)Oc1cccc(-c2nc3sccn3c2-c2ccccc2)c1`, the growth was 53%. For `CCOC(=O)c1ccc2c(c1)[n+](=O)c(C(C)=O)c(C(F)(F)F)n2[O-]`, the growth was 4.58% (active). In the case of `Nc1n[nH]c2cccc(C#Cc3cccc(C(=O)Nc4ccc(Cl)c(C(F)(F)F)c4)c3)c12`, the growth is reported as 51.7%. For `O=C(Nc1ccc2c(c1)-c1ccccc1C2)C1CC(=O)N(c2ccc3c(c2)OCO3)C1` (stereo not given), the growth was 73% [50 µM].
